Drawing on PubChem BioAssay (NCI), this text covers growth for eight molecules.

Compounds without any hit were thinned out: in the full panel of roughly 83,000, 20% have a hit.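 Step 1: grow cells in 96-well plates. Step 2: add test compound at a single concentration. Step 3: incubate 48 h. Step 4: record percent growth.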 Unmarked numbers belong to inactive results. Activity calls are given as the source filed them. How the source made its calls: active means growth percent below 10; inactive means the rest.

Some test systems named below: NCI-H23 lung; NCI-H322M lung; HOP-62 NSCLC; NCI-H460 lung; HOP-92 NSCLC; NCI-H522 lung; A549/ATCC NSCLC; 786-0 renal; COLO 205 colon; DU-145 prostate; K-562 leukemia; MALME-3M melanoma; MDA-MB-231 breast; RXF 393 renal; SF-268 CNS; SF-295 CNS; SF-539 CNS; UACC-257 melanoma; M14 melanoma.
Common to all, as to assay: NCI-60 one-dose screen, 48 h (100 = growth as untreated, 0 = no growth, -100 = all killed)
What all share (conditions): 10 µM unless noted

As to `O=Cc1[nH]c(Sc2ccccc2)c2ccccc12`, the growth in the experiment on NCI-H23 lung was 67.2%; in the experiment with NCI-H322M lung it was 91.7%; with HOP-62 NSCLC, 85.6%; in the experiment on NCI-H460 lung, 90.5%; in the experiment with HOP-92 NSCLC it was 45.7%; in the experiment on NCI-H522 lung it was 107%. Besides, the growth with A549/ATCC NSCLC was 96.1%; in the experiment with 786-0 renal, 81.1%; in the experiment with COLO 205 colon, 64.8%; in the experiment on DU-145 prostate it was 83%; with K-562 leukemia, 35.5%; in the experiment on MALME-3M melanoma it was 58.2%. In addition, the growth is 85.1% in the experiment with MDA-MB-231 breast; 75.1% in the experiment on RXF 393 renal; 75% with SF-268 CNS; 114% with SF-295 CNS; 78.8% in the experiment on SF-539 CNS; 77.7% in the experiment on UACC-257 melanoma. Moreover, the growth in the experiment on M14 melanoma is 81.3%.
In the case of `O=C1NC(c2ccc(F)cc2)N=C2C(c3ccccc3)=NOC12` (configuration not stated), the growth with NCI-H23 lung was 107%; in the experiment on NCI-H322M lung, 109%; in the experiment with HOP-62 NSCLC, 96.5%; in the experiment on NCI-H460 lung, 112%; in the experiment on HOP-92 NSCLC it was 103%; in the experiment with NCI-H522 lung, 92.1%. For the same molecule, the growth with A549/ATCC NSCLC is 90.7%; in the experiment on 786-0 renal it was 96.8%; with COLO 205 colon, 116%; with DU-145 prostate, 110%; in the experiment on K-562 leukemia, 105%; in the experiment with MALME-3M melanoma, 112%. Besides, the growth in the experiment on MDA-MB-231 breast was 115%; with RXF 393 renal, 105%; in the experiment on SF-268 CNS, 107%; in the experiment on SF-295 CNS, 108%; with SF-539 CNS, 105%; in the experiment on UACC-257 melanoma it was 96.7%. For the same molecule, the growth with M14 melanoma was 110%.
Take `CCCn1c(N)c(C(N)=O)sc1=S`: the growth is 105% in the experiment with NCI-H23 lung; 101% in the experiment on NCI-H322M lung; 98.9% with HOP-62 NSCLC; 114% with NCI-H460 lung; 89.5% with HOP-92 NSCLC; 94.5% in the experiment with NCI-H522 lung. The growth was 112% in the experiment with A549/ATCC NSCLC; 103% in the experiment with 786-0 renal; 118% in the experiment on COLO 205 colon; 117% in the experiment with DU-145 prostate; 119% with K-562 leukemia; 105% in the experiment with MALME-3M melanoma. The growth in the experiment with MDA-MB-231 breast was 99.8%; in the experiment with RXF 393 renal it was 125%; in the experiment with SF-268 CNS, 97.2%; in the experiment on SF-295 CNS, 115%; in the experiment with SF-539 CNS it was 109%; with UACC-257 melanoma it was 109%. The growth with M14 melanoma is 103%.
As to `COC(=O)/C=C/c1cc(OC)c2c(c1)[C@@H](C(=O)OC)[C@H](c1ccc(OC)c(OC)c1)O2`, the growth in the experiment on NCI-H23 lung is 38.9%; in the experiment on NCI-H322M lung, 98.3%; in the experiment on HOP-62 NSCLC, 24.9%; in the experiment with NCI-H460 lung, 59.7%; in the experiment on HOP-92 NSCLC it was 66.8%; in the experiment with NCI-H522 lung, 22.1%. Besides, the growth was 67.2% with A549/ATCC NSCLC; 37.9% in the experiment on 786-0 renal; 23.9% in the experiment with COLO 205 colon; 14% with DU-145 prostate; 10.8% in the experiment with K-562 leukemia; 44.3% in the experiment on MALME-3M melanoma. Moreover, the growth in the experiment on MDA-MB-231 breast is 53.4%; in the experiment with RXF 393 renal, -12.2% (active); in the experiment on SF-268 CNS, 59.6%; with SF-295 CNS, 18.4%; in the experiment on SF-539 CNS, -7.1% (active); in the experiment with UACC-257 melanoma it was 44.7%. The growth in the experiment on M14 melanoma was 2.02% (active).
For the molecule `COc1ccc(Nc2cc(NC(=O)CNc3cc(OC)c(Cl)c(OC)c3Cl)ncn2)cc1`, the growth in the experiment on NCI-H23 lung was 90.2%; in the experiment on NCI-H322M lung, 88%; in the experiment with HOP-62 NSCLC, 83.1%; with NCI-H460 lung, 89.3%; in the experiment with HOP-92 NSCLC, 74.3%; in the experiment on NCI-H522 lung, 65.5%. Also, the growth in the experiment on A549/ATCC NSCLC is 71.1%; in the experiment with 786-0 renal, 88.1%; in the experiment on COLO 205 colon, 89.5%; with DU-145 prostate it was 98.8%; in the experiment with K-562 leukemia, 74.1%; with MALME-3M melanoma, 106%. The growth was 69.4% in the experiment with MDA-MB-231 breast; 86.7% in the experiment with RXF 393 renal; 78.3% in the experiment with SF-268 CNS; 76.4% in the experiment with SF-295 CNS; 82% in the experiment with SF-539 CNS; 88% in the experiment with UACC-257 melanoma. Also, the growth in the experiment on M14 melanoma is 75.2%.
As to `C=C1C(=O)O[C@H]2[C@H]1CC/C(COC(=O)c1cn(C)c3ccccc13)=C\CC[C@@]1(C)O[C@@H]21`, the growth in the experiment with NCI-H23 lung is 22.5%; in the experiment on NCI-H322M lung, 85.2%; in the experiment on HOP-62 NSCLC it was 32.4%; with NCI-H460 lung it was 39.7%; in the experiment with HOP-92 NSCLC, -57.9% (active); in the experiment with NCI-H522 lung, -85.1% (active). In addition, the growth was 51.4% in the experiment on A549/ATCC NSCLC; -63% (active) with 786-0 renal; -80.4% (active) in the experiment on COLO 205 colon; -72.4% (active) with DU-145 prostate; 0.396% (active) with K-562 leukemia; -60.3% (active) in the experiment with MALME-3M melanoma. Also, the growth in the experiment on MDA-MB-231 breast is -49% (active); with RXF 393 renal, -87.8% (active); in the experiment on SF-268 CNS it was -8.89% (active); with SF-295 CNS, 63.8%; with SF-539 CNS, -58% (active); in the experiment with UACC-257 melanoma it was -56% (active). In the experiment with M14 melanoma, the growth was -36.8% (active).
Take `COc1ccc(/C=C/C(=O)C(CC2CCC2)C(=O)/C=C/c2ccc(OC)c(OC)c2)cc1OC`: the growth is 3.1% (active) in the experiment with NCI-H23 lung; 10.6% in the experiment on NCI-H322M lung; -39% (active) in the experiment on HOP-62 NSCLC; -30.3% (active) in the experiment with NCI-H460 lung; -5.24% (active) with HOP-92 NSCLC; -38.2% (active) with NCI-H522 lung. In addition, the growth in the experiment on A549/ATCC NSCLC was -47% (active); with 786-0 renal, -44.6% (active); in the experiment on COLO 205 colon it was -53.7% (active); with DU-145 prostate, -23% (active); with K-562 leukemia, 1.54% (active); in the experiment with MALME-3M melanoma, -13.6% (active). Moreover, the growth is 6.65% (active) in the experiment with MDA-MB-231 breast; -72.5% (active) in the experiment with RXF 393 renal; 2.31% (active) in the experiment with SF-268 CNS; -16.6% (active) in the experiment on SF-295 CNS; -38.2% (active) with SF-539 CNS; -16.7% (active) in the experiment on UACC-257 melanoma. In the experiment with M14 melanoma, the growth was 5.19% (active).
`C#C[C@@]1(O)[C@@H](CO)O[C@@H](n2cnc3c(-c4ccccc4)ncnc32)[C@@H]1O`: the growth in the experiment on NCI-H23 lung was 101%; with NCI-H322M lung, 104%; in the experiment on HOP-62 NSCLC, 110%; in the experiment with NCI-H460 lung, 112%; in the experiment with HOP-92 NSCLC, 105%; in the experiment on NCI-H522 lung, 94.8%. For the same molecule, the growth in the experiment with A549/ATCC NSCLC was 94.1%; in the experiment on 786-0 renal, 98.8%; in the experiment with COLO 205 colon it was 109%; with DU-145 prostate, 109%; in the experiment on K-562 leukemia, 105%; in the experiment on MALME-3M melanoma, 103%. Besides, the growth in the experiment on MDA-MB-231 breast was 126%; in the experiment on RXF 393 renal, 122%; with SF-268 CNS, 99%; in the experiment on SF-295 CNS it was 97.7%; in the experiment with SF-539 CNS, 108%; in the experiment with UACC-257 melanoma it was 117%. In the experiment on M14 melanoma, the growth was 97.8%.
